Records with an inconclusive call do not appear. Activity calls are given as the source filed them. The call rests on the fitted dose curve; in most records, active means well fitted inhibition curve with a large enough effect; inconclusive means small, poorly fitted or top-dose-only effect; inactive means flat fitted curve, though single readings scatter. Bridge positions count the residues as written; N and C are the ends. Square brackets hold non-standard residues; d marks the D form. Peptide text beside a SMILES is read from it. * marks the point of attachment. ξ: configuration not given here. Octanoyl(6-Me) = CCC(C)CCCCC(=O)*; ξThr(3R) = C[C@@H](O)C(N)C(=O)O; dDab = NCC[C@@H](N)C(=O)O; Dab = NCC[C@H](N)C(=O)O
molecular target: Luciferin 4-monooxygenase (Photinus pyralis) (UniProt P08659); assay: Biochemical firefly luciferase enzyme assay for NPC (AID 624030);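 further: purified P. pyralis luciferase at 10 nM with luciferin and ATP substrate; 0% = DMSO and -100% = full luciferase inhibition by PTC124 control; nearly all actives have a fitted effect of over 70% in size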; details: purified P. pyralis luciferase, luminescence, 5 min; series mostly up to 58.6 µM; activity change, negative = inhibition: at the top concentration
Procedure, shortened: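 Direct inhibition of firefly luciferase enzyme (10 nM final, 50 mM Tris Acetate) assessed by luminescence within 5 minutes. Percent activity scaled between DMSO and PTC124 positive control, with concentration-effect curves classified by fit quality and response.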

Luciferin 4-monooxygenase (Photinus pyralis), sequence (P08659 whole entry, looked up): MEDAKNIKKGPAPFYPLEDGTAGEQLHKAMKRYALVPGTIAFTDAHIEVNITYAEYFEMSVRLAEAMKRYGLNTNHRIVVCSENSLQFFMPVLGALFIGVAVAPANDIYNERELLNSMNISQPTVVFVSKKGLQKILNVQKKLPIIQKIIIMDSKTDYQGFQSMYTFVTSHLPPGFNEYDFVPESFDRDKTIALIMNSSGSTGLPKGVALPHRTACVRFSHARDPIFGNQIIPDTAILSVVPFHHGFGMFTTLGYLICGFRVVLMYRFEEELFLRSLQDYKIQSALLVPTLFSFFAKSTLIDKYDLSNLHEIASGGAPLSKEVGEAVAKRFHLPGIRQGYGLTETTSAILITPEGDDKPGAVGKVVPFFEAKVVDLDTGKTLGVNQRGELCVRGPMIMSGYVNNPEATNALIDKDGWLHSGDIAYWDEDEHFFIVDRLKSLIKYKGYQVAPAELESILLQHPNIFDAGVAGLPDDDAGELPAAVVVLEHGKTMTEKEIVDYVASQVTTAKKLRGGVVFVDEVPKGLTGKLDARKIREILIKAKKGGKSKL

Activity change, negative = inhibition, inactive:
CSCC[C@H](NC(=O)[C@@H](Cc1ccc(O[S+](=O)([O-])O)cc1)NC(=O)[C@H](N)CC(=O)O)C(=O)NCC(=O)N[C@@H](Cc1c[nH]c2ccccc12)C(=O)N[C@H](CCSC)C(=O)N[C@H](CC(=O)O)C(=O)N[C@@H](Cc1ccccc1)C(N)=O -9.06%
CCCCC/C=C/C/C=C/CCCCCCCC(=O)NC(C)c1ccccc1 (stereo unspecified) -0.61%
C=C1C[C@@H]2[C@H]3CCC4=CC(=O)C=C[C@]4(C)[C@@]3(F)[C@@H](O)C[C@]2(C)[C@]1(O)C(=O)COC(C)=O -0.679%
CC(C)(C)CC(=O)OCC(=O)[C@@]12OC(C)(C)O[C@@H]1C[C@H]1[C@@H]3CCC4=CC(=O)C=C[C@]4(C)[C@@]3(F)[C@@H](O)C[C@]12C -1.17%
COC(=O)C1=C(C)NC(C)=C(C(=O)O[C@H]2CCN(Cc3ccccc3)C2)C1c1cccc([N+](=O)[O-])c1 (stereo partly specified) -0.631%
CCN(CC)CCOc1ccc(/C(=C(/Cl)c2ccccc2)c2ccccc2)cc1 6.1%
CC(=O)CC/C=C(\C)CC/C=C(/C)CC/C=C(\C)CCC=C(C)C -0.539%
Cc1cccc(C)c1N(CCCc1cccnc1)C(=O)[C@@H](C)N 0.23%
CCC(=O)OCC(=O)C1(OC(=O)CC)C(C)CC2C3CCC4=CC(=O)C=CC4(C)C3(Cl)C(O)CC21C (stereo unspecified) -5.88%
CCC(C)CCCCC(=O)N[C@@H](CCN)C(=O)N[C@H](C(=O)N[C@@H](CCN)C(=O)N[C@H]1CCNC(=O)C([C@@H](C)O)NC(=O)[C@@H](CCN)NC(=O)[C@H](CCN)NC(=O)[C@H](CC(C)C)NC(=O)[C@@H](CC(C)C)NC(=O)[C@H](CCN)NC1=O)[C@@H](C)O (stereo partly drawn) ({Octanoyl(6-Me)}-[Dab]T[Dab][Dab][Dab][dL]L[Dab][dDab][ξThr(3R)]; lactam 4-C) 11.7%

Potency, inactive:
CC(=O)O[C@H](C)OC(=O)[C@@H](C)c1ccc(-c2ccccc2)c(F)c1

From PubChem BioAssay (NCATS)
